# The list is not random: actives were taken first. Their share in the collection is about 4%.
# D1 antag: blocks dopamine activation of the human D1 receptor; P21728; HEK293 TREx D1 cells, calcium flux, dopamine EC80; hits give low values; activity change, negative = inhibition, % at 10 µM; actives 3.2% (n = 360,000); in the data active means activity change below about -30%
# Target sequence (P21728 whole entry, looked up): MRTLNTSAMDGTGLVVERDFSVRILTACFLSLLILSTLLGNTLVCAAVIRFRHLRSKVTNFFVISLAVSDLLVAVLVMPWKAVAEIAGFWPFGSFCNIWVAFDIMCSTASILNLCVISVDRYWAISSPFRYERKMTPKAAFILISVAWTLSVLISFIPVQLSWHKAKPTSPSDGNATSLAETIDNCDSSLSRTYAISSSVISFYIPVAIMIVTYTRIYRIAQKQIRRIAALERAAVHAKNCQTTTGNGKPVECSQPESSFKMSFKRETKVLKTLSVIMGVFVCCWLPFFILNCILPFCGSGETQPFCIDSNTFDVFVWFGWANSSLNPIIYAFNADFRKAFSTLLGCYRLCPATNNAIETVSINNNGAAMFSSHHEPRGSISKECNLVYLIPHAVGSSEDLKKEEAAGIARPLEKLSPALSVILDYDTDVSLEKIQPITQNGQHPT
#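 Tetracycline-induced HEK293 Trex D1 cells, force-coupled to calcium, dye-loaded; compounds added and read 180 s, then EC80 dopamine added and calcium flux tracked kinetically another 180 s.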
# TRHR PAM: allosterically enhances the human TRH receptor | P34981 | TRHR cells, fluo-8 calcium fluorescence, EC20 TRH enhancement | enhancement, % at 2 µM | actives 0.66% (n = 360,000) | AID 493056; in the data active means enhancement above about 30%
#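 Enhancer read-out: after compound pinning and an initial kinetic agonist-mode read, an EC20 of TRH (10 nM final) was injected and fluo-8 calcium signal (Ex 480/Em 530) followed at 1 s/cycle for 100 cycles in TRHR-expressing cells.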
# Glioma ERSR ind: inducers of ER stress response in human glioma cells; U87-MG GRP78 promoter luciferase reporter, 16 h; Potency, µM, actives largely listed as activators; actives 0.02% (n = 420,000); AID 602332; active means well fitted activation curve with a large enough effect; further: series mostly up to about 76 µM; nearly all actives have a fitted effect of over 35% in size
#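 Stably transfected U87-MG glioma cells carrying a GRP78-based luciferase sensor; 16 h compound incubation. Luminescence end-point read 10 min after Bright-Glo addition at room temperature.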
# D1 agonist: human D1 receptor agonism | P21728 | HEK293 T-REx D1 cells, calcium flux, agonist mode | activation, % at 2 µM | actives 1% (n = 360,000) | AID 504660
#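 Tetracycline-induced HEK293 TREx D1 cells, force-coupled to calcium signalling, were dye-loaded with a no-wash calcium kit. Compound was pin-added after a 10 s baseline. Fluorescence was read kinetically at 1 cycle/s for 180 s, with calcium rises flagged as agonism.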
# TRHR ag: agonists of human TRH receptor; P34981; TRHR cells, calcium flux fluo-8, FDSS agonist mode; activation, % at 2 µM; actives 0.18% (n = 360,000); AID 493084
#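 Fluo-8-loaded TRHR cells; 10 s baseline, compound added, kinetic Ca2+ fluorescence read 1/s, agonist mode.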
# D1 PAM: enhances dopamine response at the human D1 receptor; P21728; HEK293 TREx D1 cells, calcium flux, dopamine EC20 potentiation; potentiation, % at 10 µM; actives 0.036% (n = 360,000); AID 504651; in the data active means potentiation above about 30%
# Numbers stand for hits; – = inactive; · = no result shown. Unless noted, no stated cut-off is given here; in the data, active means activation above about 30%; inactive means the rest.
SMILES,D1 antag,TRHR PAM,Glioma ERSR ind,D1 agonist,TRHR ag,D1 PAM
CCc1ccc(-c2nc(CN3CCC(C(=O)N4CCN(c5ccccn5)CC4)CC3)c(C)o2)cc1,-55,–,–,168,–,–
CC(=O)Nc1ccc(S(=O)(=O)Nc2cc(Cl)ccc2N2CCOCC2)cc1,·,·,–,·,·,·
Cc1oc(-c2cccc(F)c2)nc1CN1CCCN(C(=O)c2ccco2)CC1,–,–,–,–,–,–
Cc1ccc(-n2ncc3c(N4CCN(C)CC4)ncnc32)cc1,-30,–,–,–,–,–
Cn1nc(-c2ccc(OCC(=O)Nc3ccccc3)cc2)c2ccccc2c1=O,–,–,–,–,–,–
O=C(CN1CCN(Cc2ccc(F)cc2Cl)S1(=O)=O)Nc1ccc(F)cc1,–,–,–,48.1,–,–
Cc1noc(C)c1C(=O)N1CCC2(CCN(Cc3ccc(C#N)cc3)CC2)CC1,·,·,–,·,·,·
C=CCn1c(SCC(=O)N2CCN(C(=O)c3ccco3)CC2)nc2sc(CC)cc2c1=O,-32.0,–,–,–,–,–
CN(C)CCNC(=O)CNC(=S)N(Cc1ccccc1)Cc1cccnc1,–,–,–,–,–,–

# High-throughput results deposited in PubChem by National Center for Advancing Translational Sciences (NCATS).
